Here are results for 9 molecules from PubChem BioAssay (NCI).

Compounds without any hit were thinned out: in the full panel of roughly 83,000, 20% have a hit.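 Compound tested at a single concentration for 48 hours in 96-well plates; a percent growth value below 10 was scored as active.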 A number with no mark means an inactive call. The source made the active and inactive calls.

Among the test systems are SR leukemia; RPMI-8226 leukemia; OVCAR-8 ovarian; OVCAR-5 ovarian; OVCAR-4 ovarian; SK-OV-3 ovarian; IGROV1 ovarian; OVCAR-3 ovarian; HS 578T breast; NCI/ADR-RES ovarian; T-47D breast; MDA-MB-435 melanoma; SW-620 colon; MCF7 breast; HCT-116 colon; HCC-2998 colon; KM12 colon; BT-549 breast.
Assay in all cases: NCI-60 one-dose screen, 48 h (100 = growth as untreated, 0 = no growth, -100 = all killed)
Conditions in all cases: 10 µM unless noted

Consider `O=C(Nc1ccc2c(ccn2Cc2ccccn2)c1)c1cnccn1`, for which the growth is 92.7% in the assay on SR leukemia; 93.7% in the assay with RPMI-8226 leukemia; 105% in the assay on OVCAR-8 ovarian; 96.8% in the assay with OVCAR-5 ovarian; 76% in the assay on OVCAR-4 ovarian; 109% in the assay with SK-OV-3 ovarian. Besides, the growth in the assay on IGROV1 ovarian is 79.7%; in the assay with OVCAR-3 ovarian, 110%; in the assay with HS 578T breast, 104%; in the assay on NCI/ADR-RES ovarian it was 107%; in the assay with T-47D breast it was 101%; with MDA-MB-435 melanoma, 100%. Also, the growth in the assay with SW-620 colon is 93.7%; in the assay on MCF7 breast, 98.1%; with HCT-116 colon, 100%; in the assay with HCC-2998 colon, 115%; in the assay on KM12 colon, 100%.
Take `O=S(=O)(Oc1ccc(-c2nnc(Nc3ccccc3)s2)cc1)C(F)(F)C(F)(F)C(F)(F)C(F)(F)C(F)(F)C(F)(F)F`: the growth in the assay on SR leukemia was 19.5%; with RPMI-8226 leukemia, 105%; with OVCAR-8 ovarian, 107%; in the assay on OVCAR-5 ovarian, 93.3%; with OVCAR-4 ovarian, 107%; in the assay on SK-OV-3 ovarian, 108%. In addition, the growth with IGROV1 ovarian was 107%; with OVCAR-3 ovarian, 108%; with HS 578T breast it was 98.4%; in the assay with T-47D breast, 104%; with BT-549 breast it was 112%; in the assay on MDA-MB-435 melanoma it was 103%. Moreover, the growth in the assay on SW-620 colon was 103%; with MCF7 breast, 90.7%; with HCT-116 colon it was 109%; in the assay with HCC-2998 colon, 105%; with KM12 colon, 102%.
With `C=CCN(C)S(=O)(=O)/N=C1\NC(=O)NC1=C(Cl)Cl`, the growth in the assay with SR leukemia is -18.7% (active); with RPMI-8226 leukemia it was 5.23% (active); in the assay with OVCAR-8 ovarian, 61.2%; with OVCAR-5 ovarian, -37.5% (active); in the assay on OVCAR-4 ovarian it was 89.1%; in the assay on SK-OV-3 ovarian, 104%. The growth was -37.4% (active) in the assay with IGROV1 ovarian; -84.3% (active) in the assay on OVCAR-3 ovarian; 80.5% in the assay with HS 578T breast; 55.1% with T-47D breast; 89.1% in the assay with BT-549 breast; 34.4% in the assay on MDA-MB-435 melanoma. Moreover, the growth in the assay with SW-620 colon was -61.9% (active); in the assay with MCF7 breast, 11.9%; in the assay with HCT-116 colon it was 1.54% (active); in the assay on HCC-2998 colon it was 40.1%; in the assay with KM12 colon, 7.25% (active).
Take `COc1ccc2c(c1)c(CC(=O)[Se]CC(=O)O)c(C)n2C(=O)c1ccc(Cl)cc1`: the growth with SR leukemia is 101%; in the assay on RPMI-8226 leukemia, 98.4%; in the assay with OVCAR-8 ovarian it was 101%; in the assay on OVCAR-5 ovarian it was 104%; with OVCAR-4 ovarian, 103%; in the assay with SK-OV-3 ovarian it was 116%. In addition, the growth in the assay on IGROV1 ovarian is 74.5%; in the assay with OVCAR-3 ovarian, 113%; in the assay with HS 578T breast, 85.8%; in the assay on T-47D breast, 103%; in the assay with BT-549 breast, 122%; with MDA-MB-435 melanoma, 51.2%. Besides, the growth is 113% in the assay with SW-620 colon; 37.4% with MCF7 breast; 98.1% in the assay with HCT-116 colon; 119% in the assay on HCC-2998 colon; 101% in the assay on KM12 colon.
Take `Nc1nc(Nc2ccccc2SSc2ccccc2Nc2nc(N)nc(-c3ccccc3)n2)nc(-c2ccccc2)n1`: the growth with SR leukemia is -47% (active); with RPMI-8226 leukemia, 11.2%; in the assay with OVCAR-8 ovarian it was 73.9%; in the assay on OVCAR-5 ovarian, 107%; in the assay with OVCAR-4 ovarian it was 63%; with SK-OV-3 ovarian, 130%. In addition, the growth is 52.2% in the assay with IGROV1 ovarian; 90.3% with OVCAR-3 ovarian; 84.3% in the assay on HS 578T breast; 14.9% in the assay with NCI/ADR-RES ovarian; 74.7% in the assay on T-47D breast; 90.6% in the assay with MDA-MB-435 melanoma. Also, the growth with SW-620 colon is 70.5%; with MCF7 breast, 68.3%; with HCT-116 colon, 61.3%; in the assay on HCC-2998 colon, 110%; in the assay on KM12 colon it was 22.1%.
On to `Nn1c(N/N=C/c2nc3ccccc3s2)n[nH]c1=S`, for which the growth is 108% with SR leukemia; 105% in the assay with RPMI-8226 leukemia; 107% with OVCAR-8 ovarian; 103% with OVCAR-5 ovarian; 85.8% with OVCAR-4 ovarian; 118% in the assay with SK-OV-3 ovarian. For the same molecule, the growth in the assay on IGROV1 ovarian was 82.2%; in the assay on OVCAR-3 ovarian, 118%; in the assay on HS 578T breast, 110%; in the assay with T-47D breast it was 108%; with MDA-MB-435 melanoma, 110%; with SW-620 colon, 105%. Further, the growth was 93.7% with MCF7 breast, 107% in the assay on HCT-116 colon, 123% in the assay on HCC-2998 colon and 102% in the assay on KM12 colon.
For the molecule `O=C(CCC(=O)N1CCOCC1)OCCCCCCSc1ccc([N+](=O)[O-])c2nonc12`, the growth in the assay on SR leukemia is -2.69% (active); with RPMI-8226 leukemia it was -21.1% (active); in the assay on OVCAR-8 ovarian, -6.75% (active); with OVCAR-5 ovarian, -20.1% (active); in the assay with OVCAR-4 ovarian, -83.7% (active); with SK-OV-3 ovarian, 39.8%. In addition, the growth in the assay with IGROV1 ovarian was -88.7% (active); in the assay with OVCAR-3 ovarian it was -66.9% (active); in the assay with HS 578T breast it was -8.04% (active); with T-47D breast, -36.2% (active); with BT-549 breast, -52.5% (active); in the assay on MDA-MB-435 melanoma it was -88.1% (active). Moreover, the growth with SW-620 colon was -54.9% (active); with MCF7 breast it was -57.7% (active); in the assay on HCT-116 colon it was -54.7% (active); in the assay on HCC-2998 colon, -69.4% (active); in the assay on KM12 colon it was -68.7% (active).
In the case of `CNC(=O)c1cc(-c2ccc(NC(=S)Nc3cc(C(F)(F)F)cc(C(F)(F)F)c3)cc2)nc2cccnc12`, the growth is 71.8% in the assay with SR leukemia; 93.7% with RPMI-8226 leukemia; 100% in the assay on OVCAR-8 ovarian; 102% in the assay with OVCAR-5 ovarian; 75.3% in the assay on OVCAR-4 ovarian; 102% in the assay with SK-OV-3 ovarian. The growth was 75.9% in the assay with IGROV1 ovarian; 106% with OVCAR-3 ovarian; 93.9% in the assay on HS 578T breast; 85.1% in the assay with T-47D breast; 94.9% in the assay with MDA-MB-435 melanoma; 98.1% in the assay on SW-620 colon. Moreover, the growth was 59.6% in the assay with MCF7 breast, 99% with HCT-116 colon, 122% in the assay with HCC-2998 colon and 98.6% in the assay with KM12 colon.
Turning to `COc1ccc(-c2cc(-c3ccc(Cl)cc3)c(C#N)c(=O)n2Cc2ccc(C(=O)O)cc2)cc1`, the growth with SR leukemia is 28.9%; in the assay on RPMI-8226 leukemia, 79.9%; with OVCAR-8 ovarian it was 99%; in the assay with OVCAR-5 ovarian, 105%; in the assay on OVCAR-4 ovarian, 88.6%; with SK-OV-3 ovarian, 114%. Further, the growth in the assay on IGROV1 ovarian was 96.9%; with OVCAR-3 ovarian it was 6.02% (active); with HS 578T breast, 31.9%; in the assay with T-47D breast it was 48.7%; with BT-549 breast, 62.8%; in the assay on MDA-MB-435 melanoma it was 21.1%. Also, the growth with SW-620 colon was 94.8%; in the assay on MCF7 breast it was 33.3%; in the assay with HCT-116 colon, 77.7%; in the assay on HCC-2998 colon, 95.6%; in the assay with KM12 colon, 43.2%.
